Consider six compounds from PubChem BioAssay (EPA / NIEHS).

Structures are written as SMILES. Several values for one entry are separate records, joined by “and”; a condition that tells them apart may be missing. Equal values may be shown once. Results filed as inconclusive are left out. Activity calls are given as the source filed them. Rule for the calls, unless noted: active = hit-call score of the fitted dose curve at least 0.9, where 1 is the maximum; inactive = score below 0.9.

Experiment [1] in a line: CCTE_Mundy_HCI_hNP1_Casp3_7: CCTE's Caspase-Glo 3/7 Assay in human neuroprogenitor cells for Apoptosis, Mundy Lab (AID 2284240). A digest of the protocol: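 Neuroepithelial-lineage stem cells from WA09 embryonic cells were treated with chemicals after 40–44 h of culture. Twenty-four hours later, caspase-3/7 activation was detected luminescently after a 30 min room-temperature reagent step, with DMSO as baseline.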

Experiment [2] is described as follows: CCTE_Mundy_HCI_hNP1_CellTiter: CCTE's Cell Titer-Glo 2 Assay in human neuroprogenitor cells for Viability, Mundy Lab (AID 2284241; active = hit-call score of the fitted dose curve at least 0.9, where 1 is the maximum;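 for AC50: a hit is a drop in ATP luminescence versus DMSO meaning reduced viability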). In short, it runs like this: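 Measures ATP content in human neural progenitors derived from WA09 embryonic cells. Read-out at 26.5 hours after dosing, with DMSO serving as the negative control and baseline.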
The nature of experiment [3]: CCTE_Mundy_HCI_Cortical_Synap_Neur_Matur_NeuronCount: CCTE's Synaptogenesis and Neurite Maturation Assay in rat cortical cells for Neuron Count, Mundy Lab (AID 2284242; active = hit-call score of the fitted dose curve at least 0.9, where 1 is the maximum;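 for AC50: neuron number from Hoechst nuclei and MAP2 staining by high-content imaging; hits reduce neuron count versus DMSO baseline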). In short, it runs like this: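 Cortical cells from rat are plated, treated with AraC at DIV 5, and exposed to test chemicals with a media change at DIV 7. At DIV 12 they are fixed and immunostained (MAP2, synaptophysin), and imaged neuron counts are compared against DMSO controls.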

Read-out in experiment [4]: Interleukin 17F (IL17F), IL17F (gene 112744)
The experiment can be described thus: BSK_BT_xIL17F: BioMAP Diversity Plus: BT Assay for Interleukin 17F (IL17F) Biomarker Activity (AID 2284243). As to conditions: primary human B cells with PBMC. In short, it runs like this: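 Luminex readout of IL-17F secretion, 24 h; cells: human B cells with PBMC; positive-direction analysis, DMSO control.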

Read-out in experiment [5]: Actin alpha 1 (ACTA1), ACTA1 (gene 58)
The experiment can be described thus: BSK_MyoF_ACTA1: BioMAP Diversity Plus: MyoF Assay for Actin alpha 1 (ACTA1) Biomarker Activity (AID 2284244). The settings on record: primary human lung fibroblasts. A digest of the protocol:
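Cells were exposed to chemical for 24 h before a-SMA levels were quantified by ELISA in human lung fibroblasts. Increases were fitted against DMSO as negative control; parallel SRB staining (0.1% after 10% TCA fixation, 560 nm) assessed cytotoxicity.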

Read-out in experiment [6]: Interleukin 2 (IL2), IL2 (gene 3558)
Briefly: BSK_BT_xIL2: BioMAP Diversity Plus: BT Assay for Interleukin 2 (IL2) Biomarker Activity (AID 2284245). As to conditions: primary human B cells with PBMC. In short, it runs like this:
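The BT system combines human B cells with peripheral blood mononuclear cells. Twenty-four hours after chemical dosing, secreted IL-2 was measured with xMAP bead technology, and responses were analyzed as increases over DMSO controls.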

Read-out in experiment [7]: Basic fibroblast growth factor (bFGF), FGF2 (gene 2247)
The experiment can be described thus: BSK_MyoF_bFGF: BioMAP Diversity Plus: MyoF Assay for Basic fibroblast growth factor (bFGF) Biomarker Activity (AID 2284246). The settings on record: primary human lung fibroblasts. In short, it runs like this:
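Chemicals are added to human lung fibroblast cultures and incubated 24 h. bFGF is then measured by ELISA, while parallel cultures receive SRB staining for total protein as a cytotoxicity check. Data are fitted upward against DMSO.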

Read-out in experiment [8]: Collagen IV, COL4A1 (gene 1282)
Briefly: BSK_MyoF_CollagenIV: BioMAP Diversity Plus: MyoF Assay for Collagen IV Biomarker Activity (AID 2284247). The settings on record: primary human lung fibroblasts. A digest of the protocol: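 Human lung fibroblast system, 24 h chemical exposure. Endpoint: Collagen IV by ELISA, upward fit vs DMSO.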

Read-out in experiment [9]: Plasminogen activator inhibitor-1 (PAI1), SERPINE1 (gene 5054)
Briefly: BSK_MyoF_PAI1: BioMAP Diversity Plus: MyoF Assay for Plasminogen activator inhibitor-1 (PAI1) Biomarker Activity (AID 2284256).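 Note: PAI-1 protein level measured by ELISA in fibroblast cultures; PAI-1 read 24 h after compound addition.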 As to conditions: primary human lung fibroblasts. A digest of the protocol:
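In this multiplexed primary-cell system, fibroblasts from human lung received compound for 24 h before ELISA detection of PAI-1; overt toxicity was checked by SRB (0.1%, TCA-fixed, 560 nm) in parallel wells.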

Read-out in experiment [10]: Interleukin-8 (IL8), CXCL8 (gene 3576)
The experiment can be described thus: BSK_MyoF_IL8: BioMAP Diversity Plus: MyoF Assay for Interleukin-8 (IL8) Biomarker Activity (AID 2284261). The settings on record: primary human lung fibroblasts. In short, it runs like this: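 DMSO-normalised, upward-fitted IL-8 ELISA signal; human lung fibroblasts, 24 h chemical treatment.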

Read-out in a further experiment: Decorin, DCN (gene 1634)
Briefly: BSK_MyoF_Decorin: BioMAP Diversity Plus: MyoF Assay for Decorin Biomarker Activity (AID 2284265). As to conditions: primary human lung fibroblasts. In short, it runs like this:
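In this multiplexed fibroblast system, secreted or surface decorin is detected by ELISA one day after dosing, with increases scored against the DMSO vehicle.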

A short description of experiment [11]: BSK_MyoF_SRB: Viability Assessment in the BioMAP Diversity Plus: MyoF Assay (AID 2284267).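 Note: total protein by SRB absorbance in parallel cultures as cytotoxicity measure; cells assessed 24 h after compound addition.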 As to conditions: primary human lung fibroblasts. A digest of the protocol:
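Confluent human lung fibroblasts were exposed to test chemicals for 24 h. Parallel wells were then fixed in 10% TCA, stained with 0.1% sulforhodamine B and measured at 560 nm. DMSO served as baseline for curve fitting.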

Read-out in experiment [12]: Matrix Metallopeptidase 1 (MMP1), MMP1 (gene 4312)
The experiment can be described thus: BSK_MyoF_MMP1: BioMAP Diversity Plus: MyoF Assay for Matrix Metallopeptidase 1 (MMP1) Biomarker Activity (AID 2284268). The settings on record: primary human lung fibroblasts. A digest of the protocol: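 Fibroblasts from human lung receive compound for 24 h before ELISA quantitation of MMP1. DMSO serves as baseline, and the endpoint is fitted for signal gain.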

Read-out in experiment [13]: TIMP metallopeptidase inhibitor 1 (TIMP1), TIMP1 (gene 7076)
The experiment can be described thus: BSK_MyoF_TIMP1: BioMAP Diversity Plus: MyoF Assay for TIMP metallopeptidase inhibitor 1 (TIMP1) Biomarker Activity (AID 2284269). The settings on record: primary human lung fibroblasts. In short, it runs like this:
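Fibroblasts from human lung are dosed with chemical, cultured 24 h, and assayed for TIMP-1 by ELISA. Increases over the DMSO baseline are scored, with SRB total-protein staining run in parallel for cytotoxicity.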

Experiment [14] in a line: IUF_NPC2c_oligodendrocyte_migration_120hr: Leibniz Research Institute for Environmental Medicine (IUF) 120-hour Neural Progenitor Cell Migration Assay for Oligodendrocyte Migration (NPC2c) (AID 2284297).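 Note: O4-positive oligodendrocyte migration distance divided by radial glia migration distance.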 A digest of the protocol: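 Using fetal brain neural progenitor spheres differentiating in N2 medium at 37C, compounds were present for 120 h. Oligodendrocyte migration distance, normalized to radial glia migration, was measured from imaged O4 staining.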

Experiment [15] in a line: IUF_NPC2a_radial_glia_migration_120hr: Leibniz Research Institute for Environmental Medicine (IUF) 120-hour Neural Progenitor Cell Migration Assay for Radial Glia Migration (NPC2a) (AID 2284298). In short, it runs like this: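 Exposure of 0.3 mm primary hNPC spheres runs day 0 to 120 h with a half-volume medium change at day 3. Fixed cells get Hoechst staining; high-content analysis of nuclear positions yields radial glia migration distance per well, compared against DMSO controls.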

Experiment [16] in a line: IUF_NPC2b_neuronal_migration_120hr: Leibniz Research Institute for Environmental Medicine (IUF) 120-hour Neural Progenitor Cell Migration Assay for Neuron Migration (NPC2b) (AID 2284300). A digest of the protocol: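 Fetal human NPC spheres migrate on PDL/laminin during 120 h compound treatment; neuronal migration distance, glia-normalized, scored versus DMSO control.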

The nature of experiment [17]: IUF_NPC3_neuronal_differentiation_120hr: Leibniz Research Institute for Environmental Medicine (IUF) 120-hour Neuronal Differentiation Assay (NPC3) (AID 2284301). A digest of the protocol:
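Neuronal differentiation of primary human neural progenitors measured by high-content imaging: percent TUBB3+ of Hoechst+ nuclei within migrated area at 120 h, seven-point serial dilution plus solvent control, gain or loss relative to DMSO.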

Experiment [18] can be described thus: IUF_NPC4_neurite_length_120hr: Leibniz Research Institute for Environmental Medicine (IUF) 120-hour Neuronal Morphology Assay for Neurite Length (NPC4) (AID 2284302). In short, it runs like this:
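Neurons from differentiating human fetal neural progenitor spheres are scored for average neurite length after five days of compound exposure. Fitting uses DMSO as negative control.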

A short description of experiment [19]: IUF_NPC5_oligodendrocyte_differentiation_120hr: Leibniz Research Institute for Environmental Medicine (IUF) 120-hour Oligodendrocyte Differentiation Assay (NPC5) (AID 2284304; active = hit-call score of the fitted dose curve at least 0.9, where 1 is the maximum;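 note: primary human fetal neural progenitor spheres plated to migrate and differentiate; share of O4-positive cells among Hoechst nuclei found by CNN image analysis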). A digest of the protocol: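 After plating on poly-D-lysine/laminin, fetal-derived hNPC spheres differentiated for 120 h at 37C in compound-containing N2 medium, refreshed by half on day 3. O4 immunostaining over Hoechst nuclei in the migration zone gave oligodendrocyte percentage relative to DMSO.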

The term AC50 denotes the midpoint of the concentration-response curve, whichever way the signal moves.

Regarding `CN(C)[C@@H]1C(=O)C(C(N)=O)=C(O)[C@@]2(O)C(=O)C3=C(O)c4c(O)cccc4[C@@](C)(O)[C@H]3[C@H](O)[C@@H]12`, the AC50 was 25.2 µM (active) in experiment [1]; 86.1 µM (active) in [3]; 55.1 µM (active) in experiment [14]; 42.5 µM (active) in [15]; 38.7 µM (active) in experiment [16]. The result in experiment [2], in experiment [4], in experiment [5], in experiment [6], in experiment [7] and in experiment [8] was inactive. The outcome was “inactive” in [9]; “inactive” in experiment [10]; “inactive” in the experiment with Decorin, DCN (gene 1634); “inactive” in [11]; “inactive” in experiment [12]; “inactive” in experiment [13]. Also, the compound was called inactive in experiment [17], in experiment [18] and in experiment [19].
As for `CC1=NNC(=O)N(/N=C/c2cccnc2)C1`, the result in experiment [1], in experiment [14], in [15], in experiment [16], in experiment [17] and in experiment [18] was inactive.
Take `COP(=O)(OC)C(O)C(Cl)(Cl)Cl` (centres undefined): the half-maximal activity concentration (AC50) in experiment [1] was 15.5 µM (active); in experiment [3], 50 µM (active); in experiment [18], 5.03 µM (active). Also, the compound was classed as inactive in [2], in experiment [14], in experiment [15], in experiment [16] and in experiment [17].
As for `CCOP(=S)(OCC)Oc1ccc([N+](=O)[O-])cc1`, the outcome in [1] and in experiment [3] was inactive.
For `CC[C@H](C)[C@H]1O[C@]2(C=C[C@@H]1C)C[C@@H]1C[C@@H](C/C=C(\C)[C@@H](O[C@H]3C[C@H](OC)[C@@H](O[C@H]4C[C@H](OC)[C@@H](NC)[C@H](C)O4)[C@H](C)O3)[C@@H](C)/C=C/C=C3\CO[C@@H]4[C@H](O)C(C)=C[C@@H](C(=O)O1)[C@]34O)O2`, the AC50 in [1] is 14.3 µM (active) and 3.62 µM (active); in [2], 1.3 µM (active); in [3] it was 672 nM (active) and 1.14 µM (active); in experiment [14], 932 nM (active) and 1.74 µM (active); in experiment [15], 1.1 µM (active) and 2.22 µM (active); in [16] it was 1.07 µM (active) and 3.32 µM (active). Besides, the AC50 in experiment [17] was 1.27 µM (active); in [18], 979 nM (active) and 3.08 µM (active); in [19], 305 nM (active) and 96.9 nM (active).
With `CC(C)N(C(=O)SCC(Cl)=C(Cl)Cl)C(C)C`, the call in experiment [1], in [2], in [14], in experiment [16], in [17] and in experiment [18] was inactive. The call in experiment [19] was inactive. The values for the AC50 in [3] and in experiment [15] were 24.6 µM (active) and 4.18 µM (active), respectively.
